# Reference: PubChem BioAssay (EPA / NIEHS)
# Records with an inconclusive call do not appear. The source made the active and inactive calls. How the source made its calls, unless noted: active means hit-call score of the fitted dose curve at least 0.9, where 1 is the maximum; inactive means score below 0.9.
# Legend:
# [1] = target: Myc proto-oncogene protein (Homo sapiens) (UniProt P01106); assay: ATG_Myc_CIS: Attagene CIS-FACTORIAL HepG2 Assay for human Myelocytomatosis (Myc) Proto-Oncogene Transcription Factor (AID 2282990); settings: HepG2, Attagene cis-reporter transcription factor activity; actives raise or lower the signal
# Myc proto-oncogene protein (Homo sapiens), sequence (P01106 whole entry, looked up): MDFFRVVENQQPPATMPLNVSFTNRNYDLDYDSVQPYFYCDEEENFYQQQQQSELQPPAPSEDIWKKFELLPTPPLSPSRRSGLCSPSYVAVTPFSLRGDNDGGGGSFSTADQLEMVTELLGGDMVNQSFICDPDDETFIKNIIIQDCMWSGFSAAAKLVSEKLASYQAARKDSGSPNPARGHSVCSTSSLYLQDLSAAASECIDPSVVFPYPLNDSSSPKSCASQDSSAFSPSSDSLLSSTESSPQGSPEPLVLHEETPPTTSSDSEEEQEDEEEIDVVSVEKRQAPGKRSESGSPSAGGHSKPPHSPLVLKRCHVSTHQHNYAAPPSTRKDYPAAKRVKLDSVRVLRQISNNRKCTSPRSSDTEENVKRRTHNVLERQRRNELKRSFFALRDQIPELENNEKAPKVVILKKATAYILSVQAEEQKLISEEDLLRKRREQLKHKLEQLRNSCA
# Method in brief: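 DMSO-normalised, bidirectionally fitted reporter mRNA signal. HepG2 cells transfected with cis reporter constructs, treated 24 h; transcripts detected by RT-PCR, 6-FAM primer extension and CE.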
# [2] = ATG_NRF2_ARE_CIS: Attagene CIS-FACTORIAL HepG2 Assay for human Nuclear Factor Erythroid 2 Related Factor 2 (NFR2) response to Antioxidant Response Elements (ARE) (AID 2282992); settings: HepG2 Attagene ARE/NRF2 reporter, transcription factor activity; actives raise or lower the signal
# Method in brief: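 Endogenous transcription factor activity read out as reporter transcript levels (RT-PCR plus capillary electrophoresis, fluorescence) in transiently transfected HepG2 cells. Measured at 24 h after dosing; gain or loss of signal fitted versus DMSO.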
# [3] = ATG_Oct_MLP_CIS: Attagene CIS-FACTORIAL HepG2 Assay for human Octamer-Binding Transcription Factor (Oct) (AID 2282993); settings: HepG2 Attagene cis-factorial Oct reporter, mRNA; actives raise or lower the signal
# Method in brief: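 Readout is reporter transcript level from RT-PCR with fluorescent primer extension and capillary electrophoresis, fitted in both directions against DMSO. Transfected HepG2 reporter units report endogenous factor activity after 24 h dosing.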
# [4] = target: Cellular tumor antigen p53 (Homo sapiens) (UniProt P04637); assay: ATG_p53_CIS: Attagene CIS-FACTORIAL HepG2 Assay for human p53 Transcription Factor (AID 2282994); settings: HepG2 p53 cis-element reporter, Attagene mRNA; actives raise or lower the signal
# Cellular tumor antigen p53 (Homo sapiens), sequence (P04637 whole entry, looked up): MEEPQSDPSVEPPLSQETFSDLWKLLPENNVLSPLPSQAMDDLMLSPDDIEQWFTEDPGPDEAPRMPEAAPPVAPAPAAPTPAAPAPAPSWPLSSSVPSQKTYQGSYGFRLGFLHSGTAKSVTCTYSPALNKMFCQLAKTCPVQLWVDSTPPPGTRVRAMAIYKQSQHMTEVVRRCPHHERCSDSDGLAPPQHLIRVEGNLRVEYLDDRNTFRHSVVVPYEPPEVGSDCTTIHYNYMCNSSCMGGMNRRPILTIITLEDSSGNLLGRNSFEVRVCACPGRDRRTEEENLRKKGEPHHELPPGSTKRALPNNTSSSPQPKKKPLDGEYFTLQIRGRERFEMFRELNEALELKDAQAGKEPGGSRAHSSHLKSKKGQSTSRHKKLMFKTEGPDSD
# Method in brief: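 Endogenous p53 activity read in transiently transfected HepG2 from a cis-element-driven reporter transcript after 24 h exposure. RNA reverse-transcribed, PCR-amplified, fluorescently labelled and sized by capillary electrophoresis; gain or loss fitted against DMSO baseline.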
# [5] = target: human Peroxisome Proliferator-activated Receptor alpha (PPARa), PPARA (gene 5465) (UniProt Q07869); assay: ATG_PPARa_TRANS: Attagene TRANS-FACTORIAL HepG2 Assay for human Peroxisome Proliferator-activated Receptor alpha (PPARa) (AID 2283001; active means hit-call score of the fitted dose curve at least 0.9, where 1 is the maximum)
# human Peroxisome Proliferator-activated Receptor alpha (PPARa), PPARA (gene 5465), sequence (Q07869 whole entry, looked up, the tested form may be a part): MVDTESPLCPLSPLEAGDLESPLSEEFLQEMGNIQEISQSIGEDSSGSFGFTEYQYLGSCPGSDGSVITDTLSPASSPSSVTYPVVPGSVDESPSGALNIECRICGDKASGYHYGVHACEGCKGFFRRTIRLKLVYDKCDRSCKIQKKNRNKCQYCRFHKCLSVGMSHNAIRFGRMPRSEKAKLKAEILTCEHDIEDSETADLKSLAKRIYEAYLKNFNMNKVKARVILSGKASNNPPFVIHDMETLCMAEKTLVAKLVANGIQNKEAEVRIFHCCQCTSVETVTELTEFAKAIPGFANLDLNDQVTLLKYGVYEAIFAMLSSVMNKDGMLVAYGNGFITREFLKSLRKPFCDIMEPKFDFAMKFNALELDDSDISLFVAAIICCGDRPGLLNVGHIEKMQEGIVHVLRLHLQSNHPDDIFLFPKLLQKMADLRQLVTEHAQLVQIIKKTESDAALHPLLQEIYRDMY
# Method in brief: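 Exposure: 24 h, transiently transfected HepG2 cells. Endpoint: GAL4-UAS reporter mRNA, RT-PCR with capillary electrophoresis fluorescence. Baseline: DMSO; increases fitted.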
# [6] = target: human Peroxisome Proliferator-activated Receptor delta (PPARd), PPARD (gene 5467) (UniProt Q03181); assay: ATG_PPARd_TRANS: Attagene TRANS-FACTORIAL HepG2 Assay for human Peroxisome Proliferator-activated Receptor delta (PPARd) (AID 2283002; active means hit-call score of the fitted dose curve at least 0.9, where 1 is the maximum)
# human Peroxisome Proliferator-activated Receptor delta (PPARd), PPARD (gene 5467), sequence (Q03181 whole entry, looked up, the tested form may be a part): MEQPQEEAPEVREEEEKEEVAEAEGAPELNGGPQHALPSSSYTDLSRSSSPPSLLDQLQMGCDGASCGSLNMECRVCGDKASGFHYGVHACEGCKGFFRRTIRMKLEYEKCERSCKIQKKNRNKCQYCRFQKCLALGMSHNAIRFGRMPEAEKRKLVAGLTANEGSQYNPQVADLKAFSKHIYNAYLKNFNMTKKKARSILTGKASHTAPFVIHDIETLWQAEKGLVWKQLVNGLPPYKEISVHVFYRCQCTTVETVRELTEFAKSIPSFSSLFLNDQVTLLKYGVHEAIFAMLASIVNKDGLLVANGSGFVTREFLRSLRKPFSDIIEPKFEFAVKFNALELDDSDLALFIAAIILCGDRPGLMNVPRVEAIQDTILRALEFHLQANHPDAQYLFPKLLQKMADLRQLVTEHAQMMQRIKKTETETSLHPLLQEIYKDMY
# Method in brief: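 Measured quantity: GAL4-UAS reporter transcript induction in HepG2 after 24 h chemical dosing, with NR-Gal4 chimeras supplied by transient transfection. Detection by RT-PCR and capillary electrophoresis; upward fit against DMSO.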
# [7] = target: Peroxisome proliferator-activated receptor gamma (Homo sapiens) (UniProt P37231); assay: ATG_PPARg_TRANS: Attagene TRANS-FACTORIAL HepG2 Assay for human Peroxisome Proliferator-activated Receptor-gamma (PPARg) (AID 2283007; active means hit-call score of the fitted dose curve at least 0.9, where 1 is the maximum)
# Peroxisome proliferator-activated receptor gamma (Homo sapiens), sequence (P37231 whole entry, looked up): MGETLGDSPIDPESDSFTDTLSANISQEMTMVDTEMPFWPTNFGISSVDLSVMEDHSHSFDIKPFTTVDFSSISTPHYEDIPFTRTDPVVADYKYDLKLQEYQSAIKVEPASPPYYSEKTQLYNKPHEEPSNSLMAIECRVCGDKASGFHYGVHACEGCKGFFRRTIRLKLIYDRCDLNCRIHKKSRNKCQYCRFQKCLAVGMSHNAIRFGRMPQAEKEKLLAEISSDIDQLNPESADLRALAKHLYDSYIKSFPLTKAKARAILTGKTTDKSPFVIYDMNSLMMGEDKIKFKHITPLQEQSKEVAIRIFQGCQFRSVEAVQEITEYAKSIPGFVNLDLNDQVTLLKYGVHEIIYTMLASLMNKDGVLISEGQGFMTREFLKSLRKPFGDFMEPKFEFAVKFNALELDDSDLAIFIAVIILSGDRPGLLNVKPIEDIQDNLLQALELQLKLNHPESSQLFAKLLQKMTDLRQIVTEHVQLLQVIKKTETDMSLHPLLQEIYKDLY
# Method in brief: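 Twenty-four hours after chemical dosing of transiently transfected HepG2 cells, isolated RNA was converted to cDNA, reporter sequences amplified and 6-FAM-labelled, then HpaI-digested and analysed by capillary electrophoresis. Signal increase against DMSO was fitted.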
# [8] = target: Nuclear receptor subfamily 1 group I member 2 (Homo sapiens) (UniProt O75469); assay: ATG_PXR_TRANS: Attagene TRANS-FACTORIAL HepG2 Assay for human Pregnane X Receptor (PXR) (AID 2283008; active means hit-call score of the fitted dose curve at least 0.9, where 1 is the maximum)
# Nuclear receptor subfamily 1 group I member 2 (Homo sapiens), sequence (O75469 whole entry, looked up, the tested form may be a part): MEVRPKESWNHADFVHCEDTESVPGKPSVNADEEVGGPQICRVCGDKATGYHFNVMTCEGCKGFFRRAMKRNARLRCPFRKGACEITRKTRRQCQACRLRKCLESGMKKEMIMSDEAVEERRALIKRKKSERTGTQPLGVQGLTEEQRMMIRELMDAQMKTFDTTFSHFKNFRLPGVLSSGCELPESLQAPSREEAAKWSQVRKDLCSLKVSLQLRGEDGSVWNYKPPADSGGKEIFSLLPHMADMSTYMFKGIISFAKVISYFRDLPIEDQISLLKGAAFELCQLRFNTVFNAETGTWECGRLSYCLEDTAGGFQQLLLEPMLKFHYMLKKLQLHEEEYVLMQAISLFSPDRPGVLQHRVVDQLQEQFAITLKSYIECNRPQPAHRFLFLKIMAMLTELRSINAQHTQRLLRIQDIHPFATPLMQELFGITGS
# Method in brief: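 Transactivation by exogenous PXR–GAL4 fusion measured as reporter transcript induction after 24 h compound treatment of transfected human HepG2 cells. Read-out via RT-PCR and capillary electrophoresis of labelled fragments, fitted upward relative to DMSO.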
# [9] = target: human Retinoic Acid Receptor gamma (RARg), RARG (gene 5916) (UniProt P13631); assay: ATG_RARg_TRANS: Attagene TRANS-FACTORIAL HepG2 Assay for human Retinoic Acid Receptor gamma (RARg) (AID 2283009; active means hit-call score of the fitted dose curve at least 0.9, where 1 is the maximum)
# human Retinoic Acid Receptor gamma (RARg), RARG (gene 5916), sequence (P13631 whole entry, looked up, the tested form may be a part): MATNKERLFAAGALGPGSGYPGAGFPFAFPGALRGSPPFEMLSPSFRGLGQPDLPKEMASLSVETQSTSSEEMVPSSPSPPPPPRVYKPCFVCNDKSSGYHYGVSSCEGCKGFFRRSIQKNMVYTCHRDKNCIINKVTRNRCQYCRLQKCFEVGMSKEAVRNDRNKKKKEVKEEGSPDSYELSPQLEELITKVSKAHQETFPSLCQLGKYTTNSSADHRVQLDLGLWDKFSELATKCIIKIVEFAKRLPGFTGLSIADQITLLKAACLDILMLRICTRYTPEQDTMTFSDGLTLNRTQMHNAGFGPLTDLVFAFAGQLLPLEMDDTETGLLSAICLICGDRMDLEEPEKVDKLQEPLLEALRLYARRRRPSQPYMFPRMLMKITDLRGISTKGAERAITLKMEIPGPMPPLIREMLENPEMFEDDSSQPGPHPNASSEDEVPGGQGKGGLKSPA
# Method in brief: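 Readout: reporter transcript levels via RT-PCR, 6-FAM primer-extension labelling, HpaI digestion and capillary electrophoresis. Cells: HepG2 carrying transfected RARg-GAL4 chimera plus UAS reporter set. Dosing 24 h; DMSO negative control.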
# [10] = target: human RAR-related Orphan Receptor gamma (RORg), RORC (gene 6097) (UniProt P51449); assay: ATG_RORg_TRANS: Attagene TRANS-FACTORIAL HepG2 Assay for human RAR-related Orphan Receptor gamma (RORg) (AID 2283011; active means hit-call score of the fitted dose curve at least 0.9, where 1 is the maximum)
# human RAR-related Orphan Receptor gamma (RORg), RORC (gene 6097), sequence (P51449 whole entry, looked up, the tested form may be a part): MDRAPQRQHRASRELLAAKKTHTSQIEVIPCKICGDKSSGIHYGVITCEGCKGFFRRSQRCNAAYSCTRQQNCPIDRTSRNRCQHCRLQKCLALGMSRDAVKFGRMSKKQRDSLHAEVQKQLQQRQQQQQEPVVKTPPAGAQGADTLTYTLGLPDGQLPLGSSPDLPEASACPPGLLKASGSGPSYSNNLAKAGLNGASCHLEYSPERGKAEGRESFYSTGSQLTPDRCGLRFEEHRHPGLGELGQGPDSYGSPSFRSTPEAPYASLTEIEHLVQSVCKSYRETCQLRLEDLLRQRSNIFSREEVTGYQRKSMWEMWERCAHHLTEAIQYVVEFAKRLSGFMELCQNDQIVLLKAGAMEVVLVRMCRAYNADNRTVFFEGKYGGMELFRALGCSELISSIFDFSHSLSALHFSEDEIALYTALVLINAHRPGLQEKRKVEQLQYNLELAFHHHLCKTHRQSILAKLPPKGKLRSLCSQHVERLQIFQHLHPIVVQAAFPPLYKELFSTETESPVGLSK
# Method in brief: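 Readout: reporter transcript induction (RT-PCR, fluorescent primer extension, capillary electrophoresis) after 24 h compound exposure of transiently transfected HepG2 cells carrying a RORg-Gal4 chimera and GAL4-UAS reporters; DMSO served as baseline, with increasing signal fitted.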
# [11] = BSK_3C_TissueFactor: BioMAP Diversity Plus: 3C Assay for Tissue Factor Biomarker Activity (AID 2282997); settings: BioMAP 3C HUVEC, tissue factor biomarker readout; actives raise or lower the signal
# Method in brief: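 Readout: Tissue Factor ELISA. Cells: human primary umbilical vein endothelium. Time: 24 h after dosing. Analysis: bidirectional fit, DMSO baseline.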
# [12] = BSK_3C_uPAR: BioMAP Diversity Plus: 3C Assay for Urokinase-type plasminogen activator receptor (uPAR) Biomarker Activity (AID 2282998); settings: BioMAP 3C HUVEC, uPAR biomarker ELISA; actives raise or lower the signal
# Method in brief: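 Cell-surface uPAR on HUVEC (3C system) read by ELISA at 24 h post-treatment, with DMSO as baseline and fitting in both directions. Parallel cultures stained with SRB to flag overt cytotoxicity.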
# [13] = BSK_3C_VCAM1: BioMAP Diversity Plus: 3C Assay for Vascular cell adhesion molecule 1 (VCAM1) Biomarker Activity (AID 2282999); settings: BioMAP 3C HUVEC, VCAM1 ELISA, cytokine-stimulated; actives raise or lower the signal
# Method in brief: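 Vascular primary endothelium (human umbilical vein) was exposed to chemicals and assayed 24 h later. VCAM-1 levels came from ELISA, with DMSO serving as baseline for bidirectional fitting.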
# [14] = BSK_4H_Eotaxin3: BioMAP Diversity Plus: 4H Assay for Eotaxin 3 Biomarker Activity (AID 2283000); settings: primary human endothelial cells (HUVEC); actives raise or lower the signal;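 on outcome: CCL26 protein level quantified by ELISA in parallel with SRB cytotoxicity check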
# Method in brief: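 HUVEC, 24 h post-dose, ELISA for Eotaxin-3/CCL26. Gain or loss of signal fitted bidirectionally vs DMSO baseline.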
# [15] = read-out: Intercellular Adhesion Molecule 1 (ICAM1), ICAM1 (gene 3383); assay: BSK_3C_ICAM1: BioMAP Diversity Plus: 3C Assay for Intercellular Adhesion Molecule 1 (ICAM1) Biomarker Activity (AID 2283003); settings: primary human endothelial cells (HUVEC); actives raise or lower the signal
# Method in brief: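 ELISA read-out of ICAM-1; HUVEC (primary human), 3C system, 24 h post-dosing; bidirectional fit vs DMSO baseline.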
# [16] = BSK_3C_Proliferation: Cell Proliferation Assessment in the BioMAP Diversity Plus: 3C Assay (AID 2283006); settings: primary human endothelial cells (HUVEC);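 on AC50: potency may reflect either rise or fall in cell number versus DMSO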
# Method in brief: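 HUVEC, sub-confluent; 48 h chemical exposure; 10% TCA fix, 0.1% SRB stain, A560 total protein. Gain or loss of signal fitted both directions vs DMSO control.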
# [17] = ATG_NF_kB_CIS: Attagene CIS-FACTORIAL HepG2 Assay for human Nuclear Factor Kappa B (NF-kB) (AID 2282991); settings: HepG2 Attagene cis-factorial NF-kB reporter mRNA; actives raise or lower the signal
# Method in brief: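 Fluorescence of labelled RT-PCR products separated by capillary electrophoresis gives reporter mRNA levels from transfected HepG2 cells exposed 24 h; values are fitted in both directions relative to DMSO.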
# [18] = target: human RAR-related Orphan Receptor beta (RORb), RORB (gene 6096) (UniProt Q92753); assay: ATG_RORb_TRANS: Attagene TRANS-FACTORIAL HepG2 Assay for human RAR-related Orphan Receptor beta (RORb) (AID 2283010; active means hit-call score of the fitted dose curve at least 0.9, where 1 is the maximum)
# human RAR-related Orphan Receptor beta (RORb), RORB (gene 6096), sequence (Q92753 whole entry, looked up, the tested form may be a part): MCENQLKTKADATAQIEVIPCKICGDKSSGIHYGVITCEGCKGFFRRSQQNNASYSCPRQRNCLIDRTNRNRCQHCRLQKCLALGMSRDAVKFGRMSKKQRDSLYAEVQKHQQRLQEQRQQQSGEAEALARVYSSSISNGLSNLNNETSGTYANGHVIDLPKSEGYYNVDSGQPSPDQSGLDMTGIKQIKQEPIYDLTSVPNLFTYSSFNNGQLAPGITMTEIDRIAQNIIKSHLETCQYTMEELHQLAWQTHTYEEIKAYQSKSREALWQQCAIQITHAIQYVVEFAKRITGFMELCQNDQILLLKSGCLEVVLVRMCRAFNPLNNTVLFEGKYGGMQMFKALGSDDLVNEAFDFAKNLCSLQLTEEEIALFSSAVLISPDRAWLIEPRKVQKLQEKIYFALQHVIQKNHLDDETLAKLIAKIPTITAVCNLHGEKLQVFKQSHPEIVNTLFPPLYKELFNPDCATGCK
# Method in brief: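 HepG2, transient MRTU transfection (GAL4-UAS reporters, exogenous NR-Gal4 chimeras); 24 h compound exposure; total RNA → RT-PCR → 6-FAM primer extension → HpaI digest → CE fluorescence. Positive direction vs DMSO baseline.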
# [19] = target: human Retinoic Acid Receptor beta (RARb), RARB (gene 5915) (UniProt P10826); assay: ATG_RARb_TRANS: Attagene TRANS-FACTORIAL HepG2 Assay for human Retinoic Acid Receptor beta (AID 2283004; active means hit-call score of the fitted dose curve at least 0.9, where 1 is the maximum)
# human Retinoic Acid Receptor beta (RARb), RARB (gene 5915), sequence (P10826 whole entry, looked up, the tested form may be a part): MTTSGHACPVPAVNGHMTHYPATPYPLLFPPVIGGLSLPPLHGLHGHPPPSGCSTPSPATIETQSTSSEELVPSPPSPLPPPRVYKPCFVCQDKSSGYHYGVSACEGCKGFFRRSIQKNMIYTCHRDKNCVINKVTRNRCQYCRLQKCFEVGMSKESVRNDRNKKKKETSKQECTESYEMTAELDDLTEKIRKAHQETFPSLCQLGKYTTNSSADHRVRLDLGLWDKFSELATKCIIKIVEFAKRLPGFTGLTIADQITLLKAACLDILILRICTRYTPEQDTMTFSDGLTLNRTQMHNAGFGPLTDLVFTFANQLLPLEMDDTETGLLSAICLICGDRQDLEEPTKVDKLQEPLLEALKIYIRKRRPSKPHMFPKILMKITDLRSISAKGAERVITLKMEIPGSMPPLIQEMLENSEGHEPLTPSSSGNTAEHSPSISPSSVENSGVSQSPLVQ
# Method in brief: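 HepG2 cells transiently transfected with multiplexed GAL4-UAS reporter units expressing chimeric NR–Gal4 fusions; 24 h compound exposure. Reporter mRNA quantified by RT-PCR, 6-FAM labelling, HpaI digestion and capillary electrophoresis; gain-of-signal fitted against DMSO baseline.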
# [20] = target: Retinoic acid receptor alpha (Homo sapiens) (UniProt P10276); assay: ATG_RARa_TRANS: Attagene TRANS-FACTORIAL HepG2 Assay for human Retinoic Acid Receptor alpha (RARa) (AID 2283005; active means hit-call score of the fitted dose curve at least 0.9, where 1 is the maximum)
# Method in brief: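 HepG2 cells transiently transfected with multiple reporter units expressing chimeric RARα-GAL4 fusion, with GAL4-UAS-driven reporters. After 24 h compound exposure, reporter mRNA induction quantified by RT-PCR and capillary electrophoresis with fluorescent labeling; gain-of-signal fitted relative to DMSO control.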
compound,measurement,setting,value
COC(=O)c1cc(Oc2ccc(Cl)cc2Cl)ccc1[N+](=O)[O-],outcome,[1],inactive
same,AC50,[2],56.8 µM (active)
same,outcome,[3],inactive
same,outcome,[4],inactive
same,outcome,[5],inactive
same,outcome,[6],inactive
same,AC50,[7],20 µM (active)
same,AC50,[8],13.7 µM (active)
same,outcome,[9],inactive
same,outcome,[10],inactive
Oc1ccc(Cc2ccc(O)cc2)cc1,outcome,[1],inactive
same,AC50,[2],100 µM (active)
same,outcome,[3],inactive
same,outcome,[4],inactive
same,outcome,[11],inactive
same,outcome,[12],inactive
same,outcome,[13],inactive
same,outcome,[14],inactive
same,outcome,[6],inactive
same,outcome,[15],inactive
same,outcome,[16],inactive
same,AC50,[7],15.8 µM (active)
same,outcome,[8],inactive
Cc1cc(C(C)(C)c2ccc(O)c(C)c2)ccc1O,outcome,[1],inactive
same,AC50,[2],11.7 µM (active)
same,AC50,[3],34.8 µM (active)
same,AC50,[4],33.7 µM (active)
same,AC50,[11],13.6 µM (active)
same,AC50,[12],10 µM (active)
same,AC50,[13],15 µM (active)
same,outcome,[14],inactive
same,outcome,[6],inactive
same,outcome,[15],inactive
same,AC50,[16],14.3 µM (active)
same,AC50,[7],5.48 µM (active)
same,AC50,[8],3.26 µM (active)
same,outcome,[10],inactive
CNC(=O)N(C)c1nc2ccccc2s1,outcome,[1],inactive
same,outcome,[17],inactive
same,AC50,[2],14.5 µM (active)
same,outcome,[3],inactive
same,outcome,[6],inactive
same,outcome,[7],inactive
same,AC50,[8],52.8 µM (active)
same,outcome,[18],inactive
same,outcome,[10],inactive
CCCCCCCCCCCCN(C)C,AC50,[1],50.9 µM (active)
same,AC50,[2],46.9 µM (active)
same,AC50,[3],54.9 µM (active)
same,AC50,[4],33.4 µM (active)
same,outcome,[12],inactive
same,outcome,[13],inactive
same,outcome,[14],inactive
same,outcome,[5],inactive
same,outcome,[6],inactive
same,outcome,[15],inactive
same,outcome,[16],inactive
same,outcome,[7],inactive
same,outcome,[8],inactive
same,outcome,[9],inactive
COc1nn(C(=O)NS(=O)(=O)c2ccccc2OC(F)(F)F)c(=O)n1C,outcome,[1],inactive
same,outcome,[17],inactive
same,outcome,[2],inactive
same,outcome,[3],inactive
same,outcome,[6],inactive
same,outcome,[19],inactive
same,outcome,[7],inactive
same,outcome,[8],inactive
O=NN1CCOCC1,outcome,[1],inactive
same,outcome,[2],inactive
same,outcome,[3],inactive
same,outcome,[4],inactive
same,outcome,[5],inactive
same,outcome,[6],inactive
same,outcome,[7],inactive
C[C@]12CC[C@@H](O)C[C@@H]1CC[C@@H]1[C@@H]2CC[C@]2(C)C(=O)CC[C@@H]12,outcome,[1],inactive
same,outcome,[2],inactive
same,outcome,[3],inactive
same,outcome,[4],inactive
same,outcome,[11],inactive
same,outcome,[12],inactive
same,outcome,[13],inactive
same,outcome,[14],inactive
same,outcome,[5],inactive
same,outcome,[15],inactive
same,outcome,[19],inactive
same,outcome,[20],inactive
same,outcome,[16],inactive
same,outcome,[8],inactive
same,outcome,[9],inactive
same,outcome,[18],inactive
same,outcome,[10],inactive
Cc1c([N+](=O)[O-])c(C)c([N+](=O)[O-])c(C(C)(C)C)c1[N+](=O)[O-],outcome,[1],inactive
same,outcome,[2],inactive
same,outcome,[3],inactive
same,outcome,[4],inactive
same,AC50,[12],20 µM (active)
same,AC50,[13],20 µM (active)
same,AC50,[14],28.2 µM (active)
same,AC50,[15],20 µM (active)
same,outcome,[20],inactive
same,AC50,[16],26.8 µM (active)
same,outcome,[7],inactive
same,AC50,[8],2.05 µM (active)
